The text below walks through data of the supplement of paper PMC13380429.

Test [1] relates to Vero E6 infected with SARS-CoV-2. Briefly: morphology score (similarity to uninfected cells); higher = more like uninfected cells. The following applies: 24 h.
Test [2] shares this test system. The test is described as follows: SARS-CoV-2 infection rate relative to infected DMSO; higher = more infection, active = 60 or less. The following applies: 24 h.

With `CN1C[C@H](C(=O)N[C@]2(C)O[C@@]3(O)[C@@H]4CCCN4C(=O)[C@H](Cc4ccccc4)N3C2=O)C[C@@H]2c3cccc4[nH]cc(c34)C[C@H]21` [dihydroergotamine] (10 µM), the morphology score in test [1] is -0.0107. In addition, in test [2], the SARS-CoV-2 infection rate is 104% (inactive).
On the same counts, the results for `C=CC(=O)Nc1cc(Nc2nccc(-c3cn(C)c4ccccc34)n2)c(OC)cc1N(C)CCN(C)C` [osimertinib] (10 µM) are -0.27 and 110% (inactive).
In the same order, the values of `OCCN(CCO)c1nc(N2CCCCC2)c2nc(N(CCO)CCO)nc(N3CCCCC3)c2n1` [dipyridamole] (10 µM) are 0.26 and 90.5% (inactive).
In the same order, the values of `CCN1CCN(C(=O)N[C@@H](C(=O)N[C@@H]2C(=O)N3[C@@H]2SC(C)(C)[C@@H]3C(=O)O)c2ccccc2)C(=O)C1=O` [piperacillin] (10 µM) are 0.11 and 96% (inactive).
In test [1], `Oc1ccc(-c2nc(-c3ccc(F)cc3)c(-c3ccncc3)[nH]2)cc1` (10 µM) yielded a morphology score of 0.313. Also, in test [2], the SARS-CoV-2 infection rate is 71% (inactive).
Take `CC(C)[C@@]1(NC(=O)[C@@H]2C[C@@H]3c4cccc5[nH]cc(c45)C[C@H]3N(C)C2)O[C@@]2(O)[C@@H]3CCCN3C(=O)[C@H](Cc3ccccc3)N2C1=O` [dihydroergocristine] (10 µM): in test [1], the morphology score is -0.123. In test [2], the SARS-CoV-2 infection rate was 117% (inactive).
On the same counts, the results for `COc1c2ccoc2cc2oc(=O)ccc12` [bergapten] (10 µM) are 0.0727 and 108% (inactive).
The compound `CC[C@@]1(O)C(=O)OCc2c1cc1n(c2=O)Cc2cc3c(CN(C)C)c(O)ccc3nc2-1` [topotecan] (10 µM) displayed a morphology score in test [1] of 0.0619. Further, the SARS-CoV-2 infection rate in test [2] was 108% (inactive).
In the same order, the values of `CC(C)(C)C(=O)OCOP(=O)(COCCn1cnc2c(N)ncnc21)OCOC(=O)C(C)(C)C` [adefovir-dipivoxil] (10 µM) are -0.117 and 124% (inactive).
In the same order, the values of `NS(=O)(=O)c1cc(C(=O)O)c(NCc2ccco2)cc1Cl` [furosemide] (10 µM) are 0.0455 and 98% (inactive).
`C[C@]12CC[C@@H]3c4ccc(OC(=O)c5ccccc5)cc4CC[C@H]3[C@@H]1CC[C@@H]2O` [estradiol-benzoate] (10 µM): the morphology score in test [1] was -0.19. Further, in test [2], the SARS-CoV-2 infection rate was 111% (inactive).
In the same order, the values of `Cc1c(-c2ccc(O)cc2)n(Cc2ccc(OCCN3CCCCCC3)cc2)c2ccc(O)cc12` [bazedoxifene] (0.833333 µM) are 0.201 and 101% (inactive).
On the same counts, the results for `COc1ccc(C2=N[C@@H](c3ccc(Cl)cc3)[C@@H](c3ccc(Cl)cc3)N2C(=O)N2CCNC(=O)C2)c(OC(C)C)c1` [nutlin-3] (0.833333 µM) are 0.101 and 117% (inactive).
On the same counts, the results for `CC(C)C[C@@H]1NC(=O)[C@@H](C(C)C)NC(=O)[C@@H]2CCCN2C(=O)[C@@H](CC(=O)O)NC(=O)[C@@H](Cc2c[nH]c3ccccc23)NC1=O` (10 µM) are 0.163 and 103% (inactive).
As to `CNC(=O)[C@H](Cc1ccccc1)NC(=O)[C@H](CC(C)C)[C@H](CSc1cccs1)C(=O)NO` [batimastat] (10 µM), the morphology score in test [1] was 0.0292. In addition, the SARS-CoV-2 infection rate in test [2] is 104% (inactive).
In the same order, the values of `N[C@@H](C(=O)O)c1ccc(C(=O)O)c(C(=O)O)c1` (racemic) (10 µM) are 0.105 and 98.2% (inactive).
In the same order, the values of `COc1cc(C(=O)OCCCN2CCCN(CCCOC(=O)c3cc(OC)c(OC)c(OC)c3)CC2)cc(OC)c1OC` [dilazep] (0.833333 µM) are -0.00497 and 106% (inactive).
On the same counts, the results for `CC(C)(C)c1ccc(C(=O)Nc2cn3cc(-n4ccnc4)ccc3n2)cc1` (10 µM) are -0.0468 and 100% (inactive).
With `CCN(CC)c1ccc(/C=N/NC(=O)c2ccc(O)cc2)cc1` (10 µM), the morphology score in test [1] was -0.186. In test [2], the SARS-CoV-2 infection rate was 107% (inactive).
As to `CCN(CC)Cc1ccc2cc(COC(=O)Nc3ccc(C(=O)NO)cc3)ccc2c1` [givinostat] (10 µM), in test [1], the morphology score was -0.215. Further, the SARS-CoV-2 infection rate in test [2] is 112% (inactive).
On the same counts, the results for `CC(C)(N)c1nc(-c2ccc(OC(F)(F)F)cc2)c[nH]1` (10 µM) are 0.0118 and 103% (inactive).
Turning to `Cc1c(F)cccc1NC(=O)Nc1ccc(Cl)c(S(=O)(=O)[C@H]2CCCNC2)c1O` [danirixin] (10 µM), the morphology score in test [1] is 0.19. Also, the SARS-CoV-2 infection rate in test [2] was 98% (inactive).
On the same counts, the results for `Oc1cc(O)c2c(c1)O[C@H](c1ccc(O)c(O)c1)[C@@H](O)C2` [cianidanol] (10 µM) are -0.0417 and 110% (inactive).
In the same order, the values of `COc1ccc(C(=O)c2ccccc2)c(O)c1` [oxybenzone] (10 µM) are 0.131 and 102% (inactive).
`NC(=O)c1cccc(-c2cccc(OC(=O)NC3CCCCC3)c2)c1` (10 µM) had a morphology score in test [1] of 0.00303. Besides, in test [2], the SARS-CoV-2 infection rate is 104% (inactive).
Take `CCc1cccc(CC)c1NC(=O)N1Cc2[nH]nc(NC(=O)c3ccc(N4CCN(C)CC4)cc3)c2C1` (10 µM): in test [1], the morphology score stood at 0.108. Moreover, the SARS-CoV-2 infection rate in test [2] was 113% (inactive).
On to `COc1ccc(-c2nc(-c3ccc(-c4cccc(Cl)c4)o3)[nH]c2-c2ccc(OC)cc2)cc1` [neurodazine] (10 µM), for which the morphology score in test [1] was determined as 0.198. In test [2], the SARS-CoV-2 infection rate was 70% (inactive).
On the same counts, the results for `C[C@]12CCC(=O)C=C1C=C[C@@H]1[C@@H]2CC[C@@]2(C)[C@H]1CC[C@@]2(O)CCC(=O)O` [potassium-canrenoate] (10 µM) are -0.166 and 114% (inactive).
